Data: PubChem BioAssay (NCI)
Compounds without any hit were thinned out: in the full panel of roughly 83,000, 20% have a hit.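 Single-dose data. Exposure time 48 hours. Values below 10 considered active.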 The source made the active and inactive calls.

What follows are compounds tested on HCT-116 colon (assay: NCI-60 one-dose screen, 48 h (100 = growth as untreated, 0 = no growth, -100 = all killed)). Conditions: 10 µM unless noted.

Question: How did the growth turn out when `Cc1c(C(=O)C(SC(=S)N2CCOCC2)SC(=S)N2CCOCC2)nnn1-c1ccc([N+](=O)[O-])cc1` was run?
Answer: Its growth is 96.5% (inactive).

Question: How did the growth turn out when `CC(=O)Cc1nsc(NC(=O)c2cc(-c3cc(Cl)ccc3Cl)oc2C)n1` was run?
Answer: Its growth is 95.8% (inactive).

Question: With `COc1cc2ncnc(Nc3ccc(S(=O)(=O)Nc4cc(C)on4)cc3)c2cc1OCCCN1CCOCC1` as the compound, how does the growth read?
Answer: Its growth is 102% (inactive).

Question: Which growth does the source give for `O=C(c1ccc(F)cc1)C1CCN(CCn2c(=O)[nH]c3ccccc3c2=O)CC1` here?
Answer: Its growth is 110% (inactive).

Question: With `C=CCNc1ccc2c3c(cccc13)C(=O)N(CC=C)C2=O` as the compound, how does the growth read?
Answer: Its growth is 86.5% (inactive).

Question: For `COC(CCP(=O)(c1ccccc1)c1ccccc1)(C(=O)c1ccccc1)c1ccccc1` (stereo unspecified), which growth is on record?
Answer: The growth was 45.5% (inactive).

Question: Which growth does the source give for `COc1cc2c(c(OC)c1OC)C(=O)CC(c1cccc(C(=O)Nc3ccc(Br)cc3)c1)O2` (stereo unspecified) here?
Answer: Its growth is 46.6% (inactive).

Question: For `COc1cc(-c2ccc(-c3ccc(C(=N)N)s3)s2)cc(OC)c1OC`, which growth is on record?
Answer: The growth was -21.5% (active).

Question: With `[2H]C([2H])([2H])Oc1ccc(/C=C/C(=O)/C=C(/C=C/c2ccc(OC([2H])([2H])[2H])c(OC([2H])([2H])[2H])c2OC([2H])([2H])[2H])OB(F)F)c(OC([2H])([2H])[2H])c1OC([2H])([2H])[2H]` as the compound, how does the growth read?
Answer: The growth was 6.6% (active).

Question: With `O=C(O)c1nn(-c2ccc(Cl)cc2)nc1N1CCCC1` as the compound, how does the growth read?
Answer: The growth was 101% (inactive).

Question: How did the growth turn out when `COCCn1cc(-c2nc(-c3cc4cccnc4n3C)cs2)c2cc(OC)ccc21` was run?
Answer: Its growth is 46.1% (inactive).

Question: For `CCOc1cc(\C=N/N=C(N)/C(N)=N\N=C/c2ccc(O)c(OCC)c2)ccc1O`, which growth is on record?
Answer: The growth was 99.6% (inactive).

Question: `CC(C)=CCC[C@](C)(O)C1CC[C@]2(C)[C@@H]1CC[C@@H]1[C@@]3(C)CC/C(=N\OCCC#N)C(C)(C)[C@@H]3CC[C@]12C` (stereo partly specified) was tested. Which growth did it give?
Answer: Its growth is 66.2% (inactive).

Question: Which growth does the source give for `CCCc1cc(CCC)n2nc(N)nc2n1` here?
Answer: The growth was 103% (inactive).

Question: How did the growth turn out when `CC(CN)[C@@H]1CC[C@]2(CO)CC[C@]3(C)[C@H](CC[C@@H]4[C@@]5(C)CCC(NCCO)C(C)(C)[C@@H]5CC[C@]43C)[C@@H]12` (stereo partly specified) was run?
Answer: Its growth is 6.92% (active).

Question: For `COc1cccc(C(=O)Nc2cccc(NC(=O)c3ccccn3)c2)c1`, which growth is on record?
Answer: Its growth is 94% (inactive).

Question: For `Cc1ccc(S(=O)(=O)c2nc(-c3ccccc3)oc2S(C)=O)cc1` (stereo unspecified), which growth is on record?
Answer: The growth was -20.3% (active).

Question: With `O=[N+]([O-])c1ccc(Oc2cccc3c(Oc4ccc([N+](=O)[O-])cc4[N+](=O)[O-])cccc23)c([N+](=O)[O-])c1` as the compound, how does the growth read?
Answer: The growth was 83.1% (inactive).

Question: How did the growth turn out when `CC1(C)CC(=O)C2=C(C1)OC(C(=O)c1ccccc1)C2c1cccc(Oc2ccccc2)c1` (stereo unspecified) was run?
Answer: Its growth is 33.8% (inactive).

Question: `Cn1cc(-c2nc(-c3c[nH]c4c(Cl)nccc34)cs2)c2ccccc21` was tested. Which growth did it give?
Answer: The growth was 94.4% (inactive).

Question: With `CCCCCN(CCCCC)CC(O)c1c(Cl)ccc2ccccc12` (stereo unspecified) as the compound, how does the growth read?
Answer: Its growth is 37.2% (inactive).

Question: `COc1cccc2cc(N(C)c3ncnc4ccccc34)ccc12` was tested. Which growth did it give?
Answer: Its growth is 8.07% (active).

Question: For `CN1C(=O)N(C)C2C1NN=c1s/c(=C\c3ccccc3F)c(=O)n12` (stereo unspecified), which growth is on record?
Answer: The growth was 14% (inactive).

Question: How did the growth turn out when `C#Cc1ccc(NC(=O)Cc2ccc(/C=C/C(=O)c3nccn3C)cc2)cc1` was run?
Answer: Its growth is 21.6% (inactive).

Question: For `O=C1C2C(c3cccs3)C=C(c3ccc(Cl)cc3)N2C(=S)N1c1ccccc1` (stereo unspecified), which growth is on record?
Answer: Its growth is 101% (inactive).

Question: How did the growth turn out when `Cc1cc2nc(C(Cl)Cl)nc(-c3ccccc3)n2n1` was run?
Answer: The growth was 41.1% (inactive).

Question: How did the growth turn out when `O=C(NS(=O)(=O)c1ccccc1)n1cc(-c2ccncc2)c(-c2cc(O)cc(Cl)c2)n1` was run?
Answer: The growth was 91.7% (inactive).

Question: With `CCOC(=O)c1cc(C(=O)c2cc(OC)cc(OC)c2)n2ncccc12` as the compound, how does the growth read?
Answer: Its growth is 13.5% (inactive).

Question: Which growth does the source give for `CC1=C2[C@@H](CC1)[C@]1(C)O[C@@](C(C)C)(C[C@H]1OC(=O)CO)[C@H]2OC(=O)CCCc1ccccc1` here?
Answer: The growth was 68.7% (inactive).

Question: `O=C1/C(=C/c2cccc(Br)c2)COc2ccc(O)c(O)c21` was tested. Which growth did it give?
Answer: The growth was -51% (active).

Question: How did the growth turn out when `Nc1nc(N)c2c(n1)NC(c1cccc(Nc3ccnc4cc(C(F)(F)F)ccc34)c1)CC(c1ccc(Cl)cc1)=N2` (stereo unspecified) was run?
Answer: Its growth is 15.1% (inactive).

Question: How did the growth turn out when `COc1ccc2c(c1)c(-c1nc(-c3cn(C)c4ccncc34)cs1)cn2C` was run?
Answer: The growth was -88.6% (active).

Question: With `Cc1[nH]c(C(=O)Nc2ccc(C(N)=O)cc2OC(C)C)c(Cl)c1Cl` as the compound, how does the growth read?
Answer: Its growth is 98.3% (inactive).

Question: How did the growth turn out when `COc1cc2nc3cc([N+](=O)[O-])ccc3c(NCCCNCCO)c2cc1OC` was run?
Answer: Its growth is -33.7% (active).

Question: How did the growth turn out when `CC1OC(C(=O)N2CCN(CCO)CC2)CC1COC1CCCCC1` (stereo unspecified) was run?
Answer: Its growth is 97% [50 µM] (inactive).

Question: `CC(C)(C)CC(C)(C)Nc1c(-c2c(O)c3ccccc3oc2=O)nc2sccn12` was tested. Which growth did it give?
Answer: The growth was 98.2% (inactive).
